Screens from PubChem.
Compounds with a hit are over-represented: about 0.9% of the library has one in this group of screens.
LMNA splice mod = LMNA splicing modulation. HeLa LMNA splicing GFP/RFP minigene ratio, 48 h. Potency, µM (titrated, usually from 46.1 µM), hits mostly inhibitors. 0.01% of 200,000 active; active = well fitted inhibition curve with a large enough effect in the signal ratio, with a control signal flat, not every such curve was filed as active; inconclusive = small, poorly fitted or top-dose-only effect, or effect the other way, or a change in a side signal; the % refers to the signal ratio
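S3 HeLa stable clones carrying a lamin A-EGFP splicing minigene plus DsRed2 were seeded at 600 cells/well in Opti-MEM with 2% FBS, pin-dosed and incubated 48 h at 37°C. Acumen cytometry (488 nm) gave the GFP/RFP total-intensity ratio.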
BLM inh = blocks DNA unwinding by human BLM helicase; recombinant BLM DNA unwinding, fluorescence dequenching; Potency, µM (top dose mostly 56.1 µM), actives largely listed as inhibitors; 0.2% of 350,000 active; note: nearly all actives have a fitted effect of over 35% in size
TDP1 block = TDP1 (human) enzyme inhibition; recombinant TDP1, AlphaScreen DNA substrate cleavage; 0.28% of 350,000 active; Potency, µM (doses to about 130 µM), actives largely listed as inhibitors; Q9NUW8; note: nearly all actives have a fitted effect of over 40% in size
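Here, a 5' biotin and 3' phosphotyrosine-FITC DNA oligonucleotide reports Tdp1 activity: intact substrate bridges AlphaScreen beads, while cleavage leaves a 3' phosphate and drops signal. All incubations at room temperature.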
KAT2A inh = blocks human GCN5L2 histone acetyltransferase | Q92830 | GCN5L2 HAT assay, ThioGlo1 CoA-SH fluorescence | Potency, µM (titrated, usually from 58.9 µM), usual class: inhibitors | 0.21% of 390,000 active | AID 504327
Target sequence (Q92830 whole entry, looked up): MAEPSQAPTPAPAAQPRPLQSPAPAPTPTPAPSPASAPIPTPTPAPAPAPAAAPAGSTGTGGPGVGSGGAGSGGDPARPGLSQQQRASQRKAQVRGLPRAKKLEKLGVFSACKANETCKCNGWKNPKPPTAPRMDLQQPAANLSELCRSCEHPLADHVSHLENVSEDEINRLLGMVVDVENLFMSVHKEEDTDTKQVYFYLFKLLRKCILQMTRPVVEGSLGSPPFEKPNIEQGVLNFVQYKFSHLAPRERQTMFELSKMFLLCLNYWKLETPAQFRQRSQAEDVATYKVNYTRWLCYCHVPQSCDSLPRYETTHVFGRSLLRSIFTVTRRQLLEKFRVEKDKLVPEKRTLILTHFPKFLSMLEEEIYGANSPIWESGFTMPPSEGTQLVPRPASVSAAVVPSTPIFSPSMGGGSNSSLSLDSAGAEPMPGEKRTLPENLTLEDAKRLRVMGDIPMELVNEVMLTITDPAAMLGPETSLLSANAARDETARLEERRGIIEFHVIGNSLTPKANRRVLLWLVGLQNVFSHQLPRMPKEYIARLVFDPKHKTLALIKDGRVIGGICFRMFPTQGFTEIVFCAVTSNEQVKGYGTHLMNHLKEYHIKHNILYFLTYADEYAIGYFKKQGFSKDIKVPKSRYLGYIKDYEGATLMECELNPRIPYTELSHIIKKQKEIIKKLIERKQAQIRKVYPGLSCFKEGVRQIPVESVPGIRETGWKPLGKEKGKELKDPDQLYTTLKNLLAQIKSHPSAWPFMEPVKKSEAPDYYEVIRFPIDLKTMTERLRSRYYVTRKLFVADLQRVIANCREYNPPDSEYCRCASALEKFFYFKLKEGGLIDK
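Titration-based screen in which CoA formation is detected via maleimide probe ThioGlo1 (50uM) turning fluorescent on thiol reaction; substrates H3(1-25) 75uM and acetyl-CoA 70uM, GCN5L2 20nM, 20 min incubation at room temperature.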
RECQ1 helicase = inhibitors of human RECQ1 DNA helicase; AID 2549; 0.54% of 240,000 active; RECQ1 DNA unwinding, red fluorescence kinetic read; Potency, µM (doses to about 57.3 µM), usual class: inhibitors; note: nearly all actives have a fitted effect of over 30% in size
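50 nM RECQ1T1 preincubated 15 min with compound in Tris pH 8.0 buffer with MgCl2, DTT, Tween-20 and 2.5 ug/ml poly(dI-dC); started with 200 nM TAMRA/BHQ-2 forked duplex and 2 mM ATP. Unwinding read as fluorescence (525/598 nm), two reads 2 h apart.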
APEX1 inh = APE1 (human) endonuclease inhibition | P27695 | Potency, µM (doses to about 65.8 µM), usual class: inhibitors | recombinant APE1, TAMRA/BHQ-2 abasic DNA cleavage fluorescence | AID 2517 | 0.35% of 350,000 active; note: nearly all actives have a fitted effect of over 55% in size
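Kinetic fluorescence read (525 ex/598 em nm, three reads 60 s apart) of AP-site incision; signal = third minus first read. Enzyme 0.75 nM, dual-labelled THF duplex 50 nM, compound preincubation 15 min RT.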
Large screens that a line does not name were inactive; ! = a repeat was not active. Unless noted, calls come from the whole dose curve; as a rule, active = well fitted curve in the direction sought with a large enough effect; inconclusive = small, poorly fitted or top-dose-only effect, or another doubt; inactive = no such curve, though single readings can be large; an effect the other way counts as inactive or inconclusive.

CS(=O)(=O)C1=NSC2=NC(=O)/C(=C\c3ccc(OS(=O)(=O)c4ccccc4)cc3)C(=N)N21	KAT2A inh inconclusive (no result: LMNA splice mod, RECQ1 helicase)
O=C(NCCc1ccccc1)c1ccc2nc(-c3ccco3)c(-c3ccco3)nc2c1	LMNA splice mod inconclusive, BLM inh 7.1µM, KAT2A inh inconclusive, RECQ1 helicase inconclusive, APEX1 inh inconclusive
Cc1ccccc1OC(C)C(=O)Nc1ccc2c(c1)OCCO2 (configuration not stated)	none (no result: LMNA splice mod, RECQ1 helicase)
COc1ccc(-c2oc3ccccc3c(=O)c2O)cc1OC	LMNA splice mod inconclusive, KAT2A inh 32µM
O=C(NCCN1CCOCC1)C1(C(F)(F)F)C/C(=C/CCO)CCCO1 (configuration not stated)	none (no result: LMNA splice mod, KAT2A inh)
Cc1ccc(NC(=O)CCc2nnc3ccc(NCc4ccco4)nn23)nc1	none (no result: LMNA splice mod, RECQ1 helicase)
Cc1ccc(-n2sc3ccccc3c2=O)cc1S(=O)(=O)N1CCCCC1	LMNA splice mod inconclusive, KAT2A inh 2.2µM
Cc1cc(C)cc(-n2cccc2/C=C2/C(=N)N3C(=NC2=O)SN=C3S(C)(=O)=O)c1	BLM inh 31.6µM, KAT2A inh inconclusive, RECQ1 helicase 31.6µM, APEX1 inh inconclusive
c1ccc(C2CN3CCSC3=N2)cc1 (configuration not stated)	LMNA splice mod inconclusive
N#Cc1nc(Nc2ccc(F)cc2)nc(NC2CCCC2)n1	none (no result: LMNA splice mod, BLM inh, KAT2A inh, RECQ1 helicase, APEX1 inh)
O=C1c2c(O)cc(O)cc2O[C@H](c2ccc(O)c(O)c2)C1O (some centres not stated)	RECQ1 helicase 14µM, APEX1 inh inconclusive (no result: LMNA splice mod)
COC(=O)/C(C(C)=O)=C(\C=C\N(C)C)N(C)C	none
CC(C)(C)c1ccc(S(=O)(=O)c2cnc(SCC(=O)Nc3ccc(F)c(Cl)c3)[nH]c2=O)cc1	KAT2A inh 28.2µM (no result: LMNA splice mod, TDP1 block, RECQ1 helicase, APEX1 inh)
CCC(=O)NC(c1cc(Cl)c2cccnc2c1O)c1cccn1C (configuration not stated)	none (no result: LMNA splice mod, BLM inh, KAT2A inh, RECQ1 helicase, APEX1 inh)
Clc1ccccc1-c1nc(NC2CCNCC2)c2ccccc2n1	KAT2A inh 28µM (no result: TDP1 block)
COc1cc(OC)c2c(c1C(CCN1CCCC1)c1ccc(N(C)C)cc1)OC(=O)CC2c1ccc(N(C)C)cc1 (configuration not stated)	none (no result: LMNA splice mod, KAT2A inh)
COc1ccc(/C=C2\SC(=O)NC2=S)cc1OC	LMNA splice mod inconclusive, RECQ1 helicase 31.6µM, APEX1 inh inconclusive
COc1ccccc1[C@@H]1C(c2ccccc2)=NN(c2ccc(Br)cc2)[C@H]1C(=O)N1CCOC1=O	none (no result: LMNA splice mod)
COc1cccc(C2c3c(ncn(-c4ccc(C(C)(C)C)cc4)c3=N)Oc3ccc4ccccc4c32)c1 (configuration not stated)	none (no result: LMNA splice mod, BLM inh, KAT2A inh, RECQ1 helicase, APEX1 inh)
CC1(C)OC(=O)C2(Cc3cc(C(F)(F)F)ccc3N3CCCCC32)C(=O)O1 (configuration not stated)	none (no result: LMNA splice mod, BLM inh, KAT2A inh, RECQ1 helicase, APEX1 inh)
CCOc1cc(N2CCOCC2)c(OCC)cc1NC(=O)Cc1ccccc1OC	KAT2A inh 28µM
Cc1cc2[nH]c3c(=O)n(Cc4ccccc4F)ncc3c2s1	none (no result: LMNA splice mod, BLM inh, KAT2A inh, RECQ1 helicase, APEX1 inh)
COc1cc(/C=C2\SC(=S)N(C(Cc3ccccc3)C(=O)O)C2=O)ccc1O (configuration not stated)	RECQ1 helicase 25.1µM, APEX1 inh inconclusive (no result: LMNA splice mod)
Cc1ccc(NS(=O)(=O)c2cc3c(cc2F)NC(=O)CC3)cc1C	none (no result: LMNA splice mod, BLM inh, KAT2A inh, RECQ1 helicase, APEX1 inh)
O=C1C(Cl)=C(NCCCO)C(=O)c2ccccc21	LMNA splice mod inconclusive
O=C(CSc1nnc(SCc2cccc3ccccc23)s1)N/N=C/c1c[nH]c2ccccc12	LMNA splice mod inconclusive
O=C1OCCN1C(=O)[C@H]1[C@H](c2ccccc2)C(c2cccc(Cl)c2)=NN1c1ccc(Br)cc1	KAT2A inh 22µM (no result: LMNA splice mod)
Cc1cc(=O)oc2cc(NC(=O)[C@H](CCCCN)NC(=O)[C@H](CC3CCCCC3)NC(=O)OCC3c4ccccc4-c4ccccc43)ccc12	BLM inh inconclusive, RECQ1 helicase inconclusive (no result: LMNA splice mod)
CCOc1ccc(/C=C2\SC(=S)NC2=O)cc1OC	LMNA splice mod inconclusive
CCNc1cc(O)ccc1C	RECQ1 helicase 28.2µM (no result: LMNA splice mod, BLM inh)
CCn1cc(/C=C(\NC(=O)c2ccccc2Cl)C(=O)N2CCOCC2)c2ccccc21	none (no result: LMNA splice mod, RECQ1 helicase)
CS(=O)(=O)C1=NSC2=NC(=O)/C(=C\c3cccn3-c3ccccc3Cl)C(=N)N21	LMNA splice mod inconclusive, KAT2A inh inconclusive, RECQ1 helicase 25.1µM
C[Se]CC[C@H](N)C(=O)O	none (no result: LMNA splice mod, TDP1 block, RECQ1 helicase, APEX1 inh)
CCCCCC#CCC#CCC#CCC#CCCCC(=O)O	BLM inh 13µM!, KAT2A inh 2.2µM, RECQ1 helicase 1.1µM!, APEX1 inh 2µM!
